# Several values for one entry are separate records, joined by “and”; a condition that tells them apart may be missing. Equal entries are not always repeated. Records with an inconclusive call do not appear. Where a call stands in place of a potency, no number is given. Some compounds were tested as several samples or in several runs, with calls that do not always agree. Activity calls are given as the source filed them. Unless noted, calls follow the shape of the full dose curve. Peptide text beside a SMILES is read from it.
# What was measured:
# [1] = Nuclear factor erythroid 2-related factor 2/antioxidant responsive element (Nrf2/ARE) small molecule agonists: qHTS cell viability counter screen in human keratinocytes (AID 1919968; active = well fitted curve in the direction sought with a large enough effect in the repeat runs; an effect the other way counts as inactive or inconclusive; also: nearly all actives have a fitted effect of over 55% in size)
# In short: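 After a 5 h attachment period, ARE-reporter keratinocytes were dosed with compounds in DMSO and then cultured 23 h at 37 C. Cell viability came from CellTiter-Fluor signal read after a further 1 h.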
# [2] = Nuclear factor erythroid 2-related factor 2/antioxidant responsive element (Nrf2/ARE) small molecule agonists: luciferase reporter gene qHTS assay in human keratinocytes (AID 1919969); also: nearly all actives have a fitted effect of over 35% in size
# [3] = molecular target: Gonadotropin-releasing hormone receptor (Homo sapiens) (UniProt P30968); assay: Human gonadotropin-releasing hormone receptor (GnRHR) small molecule agonists, calcium flux assay in GnRHR-HEK293 cells (AID 1920063); also: nearly all actives have a fitted effect of over 35% in size
# Sequence of Gonadotropin-releasing hormone receptor (Homo sapiens) (P30968 whole entry, looked up): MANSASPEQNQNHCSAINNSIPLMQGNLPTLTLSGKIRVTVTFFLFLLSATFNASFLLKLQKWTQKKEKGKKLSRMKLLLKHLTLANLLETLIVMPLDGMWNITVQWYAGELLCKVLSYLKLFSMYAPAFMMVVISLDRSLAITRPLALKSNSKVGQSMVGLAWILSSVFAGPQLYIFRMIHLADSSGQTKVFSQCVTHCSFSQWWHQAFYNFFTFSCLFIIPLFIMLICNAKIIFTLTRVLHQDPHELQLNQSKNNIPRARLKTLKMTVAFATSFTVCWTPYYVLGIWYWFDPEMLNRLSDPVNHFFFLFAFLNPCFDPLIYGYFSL
# In short: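 We seeded human GnRHR-expressing HEK293 cells for 18 hours, loaded them with calcium dye for an hour at 37 C, added test compounds, and recorded fluorescence intensity kinetically for three minutes.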
# [4] = molecular target: KiSS-1 receptor (Homo sapiens) (UniProt Q969F8); assay: Human kisspeptin (KISS1R) small molecule agonists, calcium flux assay in KISS1R-HEK293 cells (AID 1920064; active = well fitted curve in the direction sought with a large enough effect in the repeat runs; an effect the other way counts as inactive or inconclusive)
# Sequence of KiSS-1 receptor (Homo sapiens) (Q969F8 whole entry, looked up): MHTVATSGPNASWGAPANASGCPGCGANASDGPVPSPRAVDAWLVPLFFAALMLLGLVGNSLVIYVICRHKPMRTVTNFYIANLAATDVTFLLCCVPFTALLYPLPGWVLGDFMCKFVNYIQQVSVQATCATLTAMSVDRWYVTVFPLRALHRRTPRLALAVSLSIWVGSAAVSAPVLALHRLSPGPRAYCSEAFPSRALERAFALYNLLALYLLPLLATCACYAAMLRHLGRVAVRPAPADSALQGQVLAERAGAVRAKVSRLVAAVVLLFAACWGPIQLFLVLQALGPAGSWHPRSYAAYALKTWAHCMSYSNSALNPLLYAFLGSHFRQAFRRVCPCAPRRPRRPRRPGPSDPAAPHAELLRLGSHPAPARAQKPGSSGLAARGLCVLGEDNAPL
# In short: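 Kinetic calcium assay, 1 s sampling over 3 min at Ex/Em 480/540, in HEK293 cells engineered with human KISS1R; compounds delivered in DMSO after 1 h dye loading.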
# [5] = G protein-coupled receptor (GPCR) small molecule agonists, calcium flux assay: HEK293 wild type cell line counter screen (AID 1920065)
# In short: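 Calcium-sensitive dye, loaded 1 h at 37 C into cells cultured 18 h, reports compound-evoked calcium release as fluorescence (Ex/Em 480/540), measured over 3 min. Agonist mode; 15-point titrations, triplicate.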
# [6] = p53 small molecule agonists, cell-based qHTS assay with human liver microsomes (AID 1963577);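 also: p53 response element beta-lactamase reporter cells with liver microsomes plus NADPH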
# In short: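 Reporter activation was measured by LiveBLAzer fluorescence intensity in p53RE-bla cells, which had been exposed to compounds for 16 h at 37 C alongside 0.5 mg/mL human liver microsomes and 0.5 mg/mL NADPH (final concentrations).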
# [7] = p53 small molecule agonists, cell-based qHTS assay with rat liver microsomes (AID 1963578)
# In short: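 Compound in DMSO added to p53RE-bla cells 5 h post-plating; rat microsomes/NADPH 0.5 mg/mL final; 16 h, 37 C; LiveBLAzer 2 h RT.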
# [8] = p53 small molecule agonists, cell-based qHTS assay with human liver microsomes: qHTS cell viability counter screen (AID 1963579); also: nearly all actives have a fitted effect of over 45% in size
# In short: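 HLM-supplemented (0.5 mg/mL final) and NADPH-supplemented (0.5 mg/mL final) p53RE-bla cultures, 4,000 cells per well, were dosed with compounds in DMSO for 16 h at 37 C; luminescent ATP detection (CellTiter-Glo, 30 min, room temperature) quantified surviving cells.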
# [9] = p53 small molecule agonists, cell-based qHTS assay with rat liver microsomes: qHTS cell viability counter screen (AID 1963580); also: nearly all actives have a fitted effect of over 45% in size
# In short: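 Viability is assessed in parallel with the p53 reporter read: HCT-116 p53RE-bla cells receive compounds plus rat microsomes and NADPH (0.5 mg/mL final apiece), incubate 16 h at 37 C, and then CellTiter-Glo luminescence is recorded.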
# [10] = p53 small molecule agonists, cell-based qHTS assay: qHTS cell viability counter screen (AID 1963581); also: nearly all actives have a fitted effect of over 45% in size
# In short: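 Following 5 h attachment, HCT-116 p53RE-bla cells took up compound for 16 h at 37 C; the reporter was read with B/G FRET substrate (2 h RT), and viability then via CellTiter-Glo ATP luminescence.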
# [11] = p53 small molecule agonists, cell-based qHTS assay (AID 1963582; active = well fitted activation curve with a large enough effect in the signal ratio in the repeat runs, not every such curve was filed as active; the % refers to the signal ratio)
# In short: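 In this cell-based concentration-response screen, a p53 response element drives beta-lactamase; cells received DMSO-borne compounds after 5 h culture and were incubated a further 16 h before FRET substrate development.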
# [12] = molecular target: 5-hydroxytryptamine receptor 2A (Homo sapiens) (UniProt P28223); assay: 5-hydroxytryptamine receptor 2A (HTR2A) small molecule antagonists, cell-based qHTS assay (AID 1963586); also: nearly all actives have a fitted effect of over 45% in size; also: potency is read from the fitted curve at half-maximal effect
# Sequence of 5-hydroxytryptamine receptor 2A (Homo sapiens) (P28223 whole entry, looked up): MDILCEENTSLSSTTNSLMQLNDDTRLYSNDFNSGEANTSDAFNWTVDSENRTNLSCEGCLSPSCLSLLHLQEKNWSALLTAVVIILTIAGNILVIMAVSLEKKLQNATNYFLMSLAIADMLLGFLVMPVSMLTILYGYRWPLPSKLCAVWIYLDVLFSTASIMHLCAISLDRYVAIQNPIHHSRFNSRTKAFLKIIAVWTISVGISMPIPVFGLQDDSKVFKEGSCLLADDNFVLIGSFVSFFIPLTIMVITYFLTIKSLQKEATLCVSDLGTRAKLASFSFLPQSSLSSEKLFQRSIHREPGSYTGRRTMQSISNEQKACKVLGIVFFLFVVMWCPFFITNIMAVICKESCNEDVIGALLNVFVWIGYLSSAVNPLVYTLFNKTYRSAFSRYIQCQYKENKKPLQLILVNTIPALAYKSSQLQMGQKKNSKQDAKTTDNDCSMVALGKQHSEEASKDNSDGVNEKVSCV
# In short: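 Antagonist-mode intracellular calcium assay: DOI (4 nM) added after 5 min compound pre-incubation at room temperature to dye-loaded HTR2A-CHO cells. Fluorescence followed for 3 min, sampled every second.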
# [13] = molecular target: 5-hydroxytryptamine receptor 2A (Homo sapiens) (UniProt P28223); assay: 5-hydroxytryptamine receptor 2A (HTR2A) small molecule agonists, cell-based qHTS assay (AID 1963587); also: nearly all actives have a fitted effect of over 30% in size
# In short: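 CHO cells stably expressing human HTR2A, plated 18 h, loaded with calcium dye 1 h at 37 C. Agonist mode: compounds added and intracellular calcium fluorescence recorded kinetically for 2 min at 1 sec intervals.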
# [14] = molecular target: Muscarinic acetylcholine receptor M1 (Homo sapiens) (UniProt P11229); assay: Cholinergic receptor muscarinic 1 (CHRM1) small molecule antagonists, cell-based qHTS assay (AID 1963588); also: nearly all actives have a fitted effect of over 40% in size
# Sequence of Muscarinic acetylcholine receptor M1 (Homo sapiens) (P11229 whole entry, looked up): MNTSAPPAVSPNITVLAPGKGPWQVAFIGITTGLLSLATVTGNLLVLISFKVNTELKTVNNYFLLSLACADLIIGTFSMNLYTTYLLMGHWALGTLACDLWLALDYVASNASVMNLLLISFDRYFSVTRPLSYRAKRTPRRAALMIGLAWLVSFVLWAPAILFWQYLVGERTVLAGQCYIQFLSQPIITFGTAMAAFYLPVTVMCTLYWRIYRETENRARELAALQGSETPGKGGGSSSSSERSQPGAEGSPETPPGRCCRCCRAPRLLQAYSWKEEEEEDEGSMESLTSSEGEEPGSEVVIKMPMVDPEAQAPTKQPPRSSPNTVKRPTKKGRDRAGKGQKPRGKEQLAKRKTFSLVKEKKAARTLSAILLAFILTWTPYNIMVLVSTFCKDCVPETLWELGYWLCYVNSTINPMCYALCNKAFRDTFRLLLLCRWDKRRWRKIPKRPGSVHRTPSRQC
# In short: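 CHRM1-CHO calcium-flux assay, antagonist mode. Cells were seeded 18 h, dye-loaded 1 h at 37 C and given compound for 5 min at RT, then acetylcholine was added at 50nM. FDSS fluorescence was read 3 min; 15 concentrations, three runs.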
# [15] = molecular target: Muscarinic acetylcholine receptor M1 (Homo sapiens) (UniProt P11229); assay: Cholinergic receptor muscarinic 1 (CHRM1) small molecule agonists, cell-based qHTS assay (AID 1963589); also: nearly all actives have a fitted effect of over 35% in size
# In short: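 Measures agonist-induced intracellular calcium rise. Stable human CHRM1 CHO line, 1 h dye load at 37 C, compounds from DMSO, kinetic fluorescence read.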
# [16] = cAMP Responsive Elements (CRE) small molecule agonists, cell-based qHTS assay (AID 1963590)
# In short: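 A CRE-responsive beta-lactamase reporter in HEK 293T cells was used. Treatment ran 3 h at 37 C; detection used LiveBLAzer B/G FRET substrate for 2 h at room temperature.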
# [17] = cAMP Responsive Elements (CRE) small molecule antagonists, cell-based qHTS assay (AID 1963591; active = well fitted inhibition curve with a large enough effect in the signal ratio in the repeat runs, not every such curve was filed as active; the % refers to the signal ratio)
# In short: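 HEK293T cells carrying a CRE-driven beta-lactamase reporter receive compound and NKH477 (0.25 uM final) for 3 h. Fluorescence from LiveBLAzer B/G FRET substrate is read after 2 h at room temperature.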
# [18] = molecular target: Beta-2 adrenergic receptor (Homo sapiens) (UniProt P07550); assay: Adrenergic beta2 receptor (ADRB2) small molecule antagonists, cell-based qHTS assay (AID 1963592); also: series mostly up to about 92 µM; nearly all actives have a fitted effect of over 50% in size
# Sequence of Beta-2 adrenergic receptor (Homo sapiens) (P07550 whole entry, looked up): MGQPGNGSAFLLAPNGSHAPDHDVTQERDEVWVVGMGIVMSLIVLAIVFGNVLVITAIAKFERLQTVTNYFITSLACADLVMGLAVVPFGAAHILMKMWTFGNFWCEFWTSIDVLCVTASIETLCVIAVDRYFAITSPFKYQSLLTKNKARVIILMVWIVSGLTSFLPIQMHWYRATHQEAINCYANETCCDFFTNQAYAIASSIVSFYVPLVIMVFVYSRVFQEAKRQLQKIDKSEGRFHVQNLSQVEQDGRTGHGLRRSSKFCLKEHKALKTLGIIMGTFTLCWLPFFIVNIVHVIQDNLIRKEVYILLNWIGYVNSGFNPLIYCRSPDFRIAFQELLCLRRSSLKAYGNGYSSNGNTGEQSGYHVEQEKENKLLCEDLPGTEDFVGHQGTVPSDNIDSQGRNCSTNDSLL
# In short: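 Cells (CHO, stable ADRB2 overexpression) incubated 18-20hr at 37C; compounds added from DMSO; agonist mix (1nM isoproterenol, 100uM IBMX, 25uM Ro-20-1724) added; 0.5hr RT; d2-cAMP and anti-cAMP-cryptate added; 1hr RT; 665/615 nm read.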
# [19] = molecular target: D(2) dopamine receptor (Homo sapiens) (UniProt P14416); assay: Dopamine D2 receptor (DRD2) small molecule agonists, cell-based qHTS assay (AID 1963594); also: nearly all actives have a fitted effect of over 35% in size
# Sequence of D(2) dopamine receptor (Homo sapiens) (P14416 whole entry, looked up): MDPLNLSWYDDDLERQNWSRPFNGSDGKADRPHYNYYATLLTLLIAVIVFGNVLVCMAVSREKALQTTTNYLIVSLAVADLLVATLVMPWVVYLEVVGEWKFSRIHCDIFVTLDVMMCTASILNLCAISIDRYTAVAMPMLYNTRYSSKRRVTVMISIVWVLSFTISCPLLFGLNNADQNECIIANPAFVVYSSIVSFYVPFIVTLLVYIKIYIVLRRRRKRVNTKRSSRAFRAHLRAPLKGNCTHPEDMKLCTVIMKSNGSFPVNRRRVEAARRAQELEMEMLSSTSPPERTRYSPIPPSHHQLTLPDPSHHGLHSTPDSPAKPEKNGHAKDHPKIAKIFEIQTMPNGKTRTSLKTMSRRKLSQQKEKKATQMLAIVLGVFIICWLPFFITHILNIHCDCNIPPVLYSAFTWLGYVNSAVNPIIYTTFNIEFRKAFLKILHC
# In short: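 HEK293 cells stably expressing human DRD2, pre-treated with PDE inhibitor Ro20-1724 (0.1 mM final) and compound 10 min at room temperature, then stimulated with NKH477 (200nM […]) for 30 min. cAMP read by HTRF (665/620 nm).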
# [20] = molecular target: D(2) dopamine receptor (Homo sapiens) (UniProt P14416); assay: Dopamine D2 receptor (DRD2) small molecule antagonists, cell-based qHTS assay (AID 1963595; active = well fitted inhibition curve with a large enough effect in the signal ratio in the repeat runs, with a control signal flat; the % refers to the signal ratio; also: potency is read from the fitted curve at half-maximal effect)
# In short: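 In this cell-based antagonist screen, compounds act for 10 min at room temperature before a 30 min challenge with 12 nM quinpirole and 200 nM NKH477. cAMP is quantified by HTRF competition in DRD2-HEK293 cells containing 0.1 mM Ro20-1724.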
Structure (SMILES),Potency [1],Potency [2],Potency [3],Potency [4],Potency [5],Potency [6],Potency [7],Potency [8],Potency [9],Potency [10],Potency [11],Potency [12],Potency [13],Potency [14],Potency [15],Potency [16],Potency [17],Potency [18],Potency [19],Potency [20]
COCN(COC)c1nc(N(COC)COC)nc(N(COC)COC)n1,inactive,inactive,inactive,inactive,inactive,inactive,inactive,inactive,inactive,inactive,inactive,inactive,inactive,inactive,inactive,inactive,inactive,inactive,inactive,
COC(=O)c1ccc(C=O)cc1,inactive,inactive,inactive,inactive,inactive,inactive,inactive,inactive,inactive,inactive,inactive,inactive,inactive,inactive,inactive,inactive,inactive,inactive,inactive,inactive
CCCOC(=O)NCCCN(C)C,inactive,inactive,inactive,inactive,inactive,inactive,inactive,inactive,inactive,inactive,inactive,inactive,inactive,inactive,inactive,inactive,inactive,inactive,inactive,inactive
O=C1CCCCCCCCCCC1,inactive,inactive,inactive,inactive,inactive,inactive,inactive,inactive,inactive,inactive,inactive,inactive,inactive,inactive,inactive,inactive,inactive,inactive,,inactive
COCC(C)O (configuration not stated),inactive,inactive,inactive,inactive,inactive,inactive,inactive,inactive,inactive,inactive,inactive,inactive,inactive,inactive,inactive,inactive,inactive,inactive,inactive,inactive
COC(=O)[C@H](Cc1ccccc1)NC(=O)[C@@H](N)CC(=O)O (H-Asp-Phe-OMe),inactive,inactive,inactive,inactive,inactive,inactive,inactive,inactive,inactive,inactive,inactive,inactive,inactive,inactive,inactive,inactive,inactive,inactive,,inactive
COC(=O)C1CCC(C(=O)OC)CC1 (configuration not stated),inactive,inactive,inactive,inactive,inactive,inactive,inactive,inactive,inactive,inactive,inactive,inactive,inactive,inactive,inactive,inactive,inactive,inactive,inactive,inactive
CC(=O)OC/C=C(\C)CCC=C(C)C,inactive,inactive,inactive,inactive,inactive,inactive,inactive,inactive,inactive,inactive,inactive,inactive,inactive,inactive,inactive,inactive,inactive,inactive,inactive,inactive
Cc1ccc(C)c(O)c1C,inactive,inactive,inactive,inactive,inactive,inactive,inactive,inactive,inactive,inactive,inactive,inactive,inactive,inactive,inactive,inactive,inactive,inactive,inactive,inactive
Cc1cccc([N+](=O)[O-])c1C,inactive,inactive,inactive,inactive,inactive,inactive,inactive,inactive,inactive,inactive,inactive,inactive,inactive,inactive,inactive,inactive,inactive,inactive,inactive,inactive
CCCCCCCCCCCCCO,inactive,inactive,inactive,inactive,inactive,inactive,inactive,inactive,inactive,inactive,inactive,inactive,inactive,inactive,inactive,inactive,inactive,inactive,inactive,inactive
CCCN(CCC)C(=O)SCC,inactive,inactive,inactive,inactive,inactive,inactive,inactive,inactive,inactive,inactive,inactive,inactive,inactive,inactive,inactive,inactive,inactive,inactive,inactive,inactive
Cc1ccccc1Cl,inactive,inactive,inactive,inactive,inactive,inactive,inactive,inactive,inactive,inactive,inactive,inactive,inactive,inactive,inactive,inactive,inactive,inactive,inactive,inactive
CC(C)=CCC/C(C)=C/C=O,inactive,inactive,inactive,inactive,inactive,inactive,inactive,inactive,inactive,inactive,inactive,inactive,inactive,inactive,inactive,inactive,inactive,inactive,inactive,inactive
CCC(Cc1c(I)cc(I)c(N)c1I)C(=O)O (configuration not stated),inactive,inactive,inactive,inactive,inactive,inactive,inactive,inactive,inactive,inactive,inactive,inactive and 3.65 µM (active),inactive,inactive,inactive,inactive,inactive,inactive,inactive,inactive and 10.6 µM (active)
